Cruzain inh Det = blocks cruzain activity in presence of Triton detergent | P25779 | purified cruzain, Z-FR-AMC fluorescence, 0.01% Triton | Potency, µM, inactives show max response, negative = inhibition, actives largely listed as inhibitors | 200,000 compounds, 0.43% hits;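 note: plate controls were neutral wells for no effect and buffer without enzyme for full effect; nearly all actives have a fitted effect of over 40% in size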
Target sequence (P25779 123-467 limits assumed): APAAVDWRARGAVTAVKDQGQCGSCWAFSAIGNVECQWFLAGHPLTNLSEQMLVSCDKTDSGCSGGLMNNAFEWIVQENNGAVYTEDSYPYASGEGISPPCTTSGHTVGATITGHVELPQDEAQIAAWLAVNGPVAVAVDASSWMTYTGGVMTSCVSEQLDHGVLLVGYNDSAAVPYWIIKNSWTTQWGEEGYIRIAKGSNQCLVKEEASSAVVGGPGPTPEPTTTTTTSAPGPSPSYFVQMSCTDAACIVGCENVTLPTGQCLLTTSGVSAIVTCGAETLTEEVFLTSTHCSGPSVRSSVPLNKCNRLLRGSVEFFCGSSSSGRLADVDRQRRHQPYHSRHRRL
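Detergent-containing arm of a paired screen for aggregation-based inhibition: 0.01% Triton X-100 present. Cruzain at 1.5 nM cleaved 2 uM Z-FR-AMC at pH 5.5 with 5 mM DTT; AMC fluorescence gain over 60 s measured activity.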
Cruzain inh noDet = inhibitors of Trypanosoma cruzi cruzain without detergent | P25779 | purified cruzain, Z-FR-AMC fluorescence, no detergent | Potency, µM, for the others: max response, negative = inhibition, most hits filed as inhibitors | 200,000 compounds, 2.3% hits;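 note: plate controls were enzyme without inhibitor for no effect and buffer without enzyme for full effect; nearly all actives have a fitted effect of over 40% in size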
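Detergent-free condition (0.00005% Triton X-100) in acetate buffer pH 5.5 with DTT. 1.5 nM enzyme and compound were pre-mixed 15 min, then 2 uM Z-FR-AMC substrate added; reaction progress from fluorescence change between first and third reads (60 s).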
* hit, by the source's call; ? = inconclusive. Hits are enriched below; roughly 2.4% of the tested compounds scored in any of these assays. Calls come from the whole dose curve; as a rule, active = well fitted curve in the direction sought with a large enough effect; inconclusive = small, poorly fitted or top-dose-only effect, or another doubt; inactive = no such curve, though single readings can be large; an effect the other way counts as inactive or inconclusive. Potency is the fitted concentration of half-maximal effect.

SMILES	Cruzain inh Det	Cruzain inh noDet
COC(=O)c1ccc(CSc2nc3c([nH]c4ccccc43)c(=O)n2-c2cccc(OC)c2)o1	-3%	25µM*
CCn1c(=O)c(C(=O)NNS(=O)(=O)c2ccc(C)cc2)c(O)c2ccccc21	-7%	0%
S=C(Nc1ccccc1)Nc1nc2ccccc2n1CCOc1ccccc1	4%	10µM*
CCc1ccc(NC(=O)c2cc3nc(-c4ccc(C)cc4)cc(C(F)(F)F)n3n2)cc1	0%	?
CCOc1ccccc1-n1nnnc1SCC(=O)Nc1cc2oc3ccccc3c2cc1OC	4%	7.9µM*
CCc1ccc(NC(=O)C(=O)NCC(c2cccnc2)N2CCN(c3ccc(F)cc3)CC2)cc1 (configuration not stated)	7%	?
CCOC(=O)c1cc(-c2ccccc2)sc1NC(=O)CCN1C(=O)c2ccccc2C1=O	-16%	?
Cc1ccc(C(=O)n2nc(C)c(S(=O)(=O)N3CCOCC3)c2C)cc1	0%	-1%
O=C1OCCN1C(=O)[C@H]1[C@H](c2ccccc2)C(c2cccc(Cl)c2)=NN1c1ccccc1	-9%	?
CC(=O)Nc1ccc(-c2csc(NC(=O)CCCc3cccs3)n2)cc1	-6%	10µM*
O=c1[nH]c2cc(Cl)ccc2c(O)c1-c1ccc(Oc2ccccc2)cc1	2%	10µM*
CC(C)COc1ccc(C(=O)N(Cc2cccc(F)c2)C2CCS(=O)(=O)C2)cc1 (configuration not stated)	-7%	?
COc1ccc(-c2[nH]c(-c3ccc(F)cc3)nc2SCC(=O)Nc2ccc(OC)c(OC)c2)cc1	-5%	15%
Cc1cc(C)c(Cn2c3ccccc3c3cnn(CC(=O)NC4CCC(C)CC4)c(=O)c32)c(C)c1 (configuration not stated)	-2%	2µM*
CCCCC/C=C\C\C=C/C=C/C=C/[C@@H](SCC(N)C(=O)O)[C@@H](O)CCCC(=O)O (some centres not stated)	3%	3%
CCCOc1ccc(C(=O)Nc2nc(C)c(Cc3ccc4c(c3)OCO4)s2)cc1	-1%	-27%
O=C(Cc1ccccc1)Nc1cccc(N2CCCC2)c1	-29%	25µM*
COc1cccc(OCC(=O)NNC(=O)c2ccc(-c3ccccc3)cc2)c1	1%	25µM*
O=C1[C@H]2[C@H]3C=C[C@@H](C4[C@H]3[C@@H]3C(=O)N(CN5CCSCC5)C(=O)[C@H]43)[C@H]2C(=O)N1CN1CCSCC1 (some centres not stated)	0%	5%
CCc1cnc2c(c1SCC(=O)Nc1ccc(C(=O)OC)cc1)c(=O)n(C)c(=O)n2C	1%	10%
O=C(COC(=O)C1CCCCC1)Nc1ccc(N2CCCCC2)cc1	-16%	-5%
Cc1c(/C=N/NC(=O)c2ccccc2O)c2ccccn2c1C(=O)c1ccc(F)cc1	-12%	25µM*
O=C(NCc1ccc(OC(F)(F)F)cc1)C12CN(Cc3ccccc3)CC1C(c1cccc([N+](=O)[O-])c1)=NO2 (configuration not stated)	1%	20µM*
C=CCn1c(O)c(N=NC(=S)Nc2ccc(OC)c(Cl)c2)c2ccccc21	-3%	10µM*
CCNC(=S)N/N=C/c1ccc(OCCOc2ccccc2C)cc1	2%	16µM*
SMILES	Cruzain inh Det	Cruzain inh noDet
CCOC(=O)c1cc2c(=O)n3ccccc3nc2n(CCCOC)c1=NC(=O)c1c(-c2c(F)cccc2Cl)noc1C	-1%	-1%
COc1ccc(-c2n[nH]c3c2cnc2cc(OC)c(OC)cc23)cc1	-6%	?
CC(C)C(=O)Nc1ccc(N2CCCC2)cc1	-6%	-8%
CCOc1ccc(NC(=O)c2ccc3c(=O)n4nc(Nc5ccccc5C)sc4nc3c2)cc1	1%	6%
CCOC(=O)c1c(NC(=O)Cn2nc([N+](=O)[O-])c(Br)c2C)sc2c1CCC(C)C2 (configuration not stated)	-4%	13µM*
COC(=O)c1c(C(=O)OC)c(C)n(Cc2ccco2)c1C	4%	1%
Cc1c(C(=O)N(Cc2ccccc2F)C2CCS(=O)(=O)C2)oc2ccccc12 (configuration not stated)	-6%	3%
CCCCCCC(=O)Nc1nc(C)c(-c2csc(Nc3cc(Cl)ccc3C)n2)s1	3%	10µM*
O=C(Cc1cn2ccsc2n1)Nc1cccc2cnccc12	?	13µM*
CS(=O)(=O)N1CCC2(CC1)CN(c1cccc(-c3ccccc3)c1)C2	-4%	?
COc1ccccc1/C=N/n1c(N)c(S(=O)(=O)c2cccs2)c2nc3ccccc3nc21	4%	7.9µM*
Cc1cc(Nc2cccc(F)c2)nc(NCc2ccccc2)n1	-7%	6%
O=C(Cn1c(=O)oc2cc(S(=O)(=O)N3CCCC3)ccc21)NC1CCCc2ccccc21 (configuration not stated)	-11%	25µM*
CCc1ccc(NS(=O)(=O)c2ccc3[nH]cc(C(=O)NCCc4ccccc4)c(=O)c3c2)cc1	-1%	7.9µM*
Cc1cccc(NC(=O)c2cc(-c3ccc(C)s3)nc3ccccc23)n1	-13%	20µM*
CC(C)(C)c1ccc(/C=C/C(=O)Nc2ccc3c(c2)OCCO3)cc1	3%	-24%
O=C(Nn1c(O)c(C=C2N=c3ccccc3=N2)sc1=S)c1ccccc1Cl	-13%	-29%
CCOC(=O)c1ccc(N2C(=O)c3[nH]nc(-c4ccccc4)c3C2c2ccc(CC)cc2)cc1 (configuration not stated)	-4%	13µM*
COc1cccc(/C=C/C(=O)OCC(=O)c2cc(C)n(CC3CCCO3)c2C)c1OC (configuration not stated)	-6%	13%
O=C(Nc1ccc2oc(=O)ccc2c1)c1cc2ccccc2o1	-3%	-29%
Cc1ccc2occ(CC(=O)Nc3ccc(S(=O)(=O)N4CCCC(C)C4)cc3)c2c1 (configuration not stated)	-7%	?
CCOC(=O)N1CCN(c2nc(-c3ccc(Cl)cc3)cs2)CC1	-2%	4%
COc1ccc(NC(=O)CSC2=Nc3ccccc3C3=NC(CCC(=O)NCc4cccs4)C(=O)N23)cc1 (configuration not stated)	-4%	-11%
CCOc1ccccc1C(=O)NCC(=O)OCC(=O)NCCc1ccc(S(N)(=O)=O)cc1	25µM*	16µM*
O=CC(O)C(O)C(O)C(O)CO (configuration not stated)	0%	-2%
SMILES	Cruzain inh Det	Cruzain inh noDet
CC(=O)N[C@H](c1ccccc1)[C@@]1(C)C[C@@H]1[C@@H](C)C(=O)Nc1ccc2ccccc2c1	-4%	-4%
Cc1cccc(N2CCN(S(=O)(=O)c3ccc(F)c(C(=O)Nc4cccc(Cl)c4C)c3)CC2C)c1 (configuration not stated)	1%	13µM*
Cc1ccccc1CNCCCSc1nnnn1C	0%	11%
Cc1ccc(CNC(=O)C(C)n2c(=O)cc(C(F)(F)F)c3c(C)nn(C)c32)cc1 (configuration not stated)	1%	4%
CCc1ccc(NC(=O)Cn2c(=O)n(CCCC(=O)NCCc3ccc(OC)c(OC)c3)c(=O)c3ccccc32)cc1	-3%	1%
CCCN1C(=O)/C(=C\C=C2/C=CN(CC)c3ccccc32)SC1=S	-6%	-8%
CCn1c(SCc2nc3scc(-c4ccccc4)c3c(=O)[nH]2)nnc1-c1cccs1	-4%	-26%
COc1ccc(CCC(=O)NCCc2csc(-c3cccc(F)c3)n2)cc1	-8%	15%
CCOC(=O)c1c(C)[nH]c(C)c1S(=O)(=O)NCC(=O)Nc1ccc(CC)cc1	0%	3%
Nc1nc(NCc2ccccc2)nc(Nc2cccc(F)c2)c1[N+](=O)[O-]	6%	32µM*
Nc1nc(N)c(CCCCc2ccccc2)c(N)n1	6%	-6%
Cc1ccc(CCNC(=O)CN(c2ccc(C(C)C)cc2)S(=O)(=O)c2c(C)nn(C)c2C)cc1	-3%	-20%
Cc1cc(C(=O)Nc2cnn(Cc3ccc(Cl)cc3Cl)c2)no1	-3%	-4%
Clc1ccccc1-c1nnc2sc(-c3ccc(Br)o3)nn12	-5%	-13%
Cc1cccc2cc(COC(=O)C3CCCO3)c(=O)[nH]c12 (configuration not stated)	-1%	1.6µM*
Cc1c(C(=O)OCc2nc3scc(-c4ccccc4)c3c(=O)[nH]2)cccc1[N+](=O)[O-]	-5%	?
CCOc1ccc(N2CC(NC(=O)CCc3ccccc3)CC2=O)cc1 (configuration not stated)	0%	-1%

Screening results from PubChem BioAssay.
